Rows were chosen to be rich in hits. Some 3.6% of all compounds tested hit in one or more screens of this group.
LGR2 antag: blocks bursicon-induced cAMP signaling via Drosophila LGR2; HEK293 LGR2, CRE-luciferase, bursicon-stimulated, 4 h; 380,000 compounds, 0.35% hits; inhibition, % at 9.99 µM;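 active means drop in luminescence signal, shown as inhibition above about 50% in the replicate tests, limit read from the data, passing the limit was not always enough; inconclusive means probably only some replicates passing the limit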;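 further: agonist challenge used bursicon conditioned medium at about half maximal strength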
TWEAK Fn14 block: TWEAK-Fn14 signaling inhibition | TWEAK-stimulated Fn14 reporter cells, luciferase luminescence, 8 h | 360,000 compounds, 2% hits | inhibition, % at 10 µM | AID 1159606; in the data active means inhibition above about 50%
EBV LMP1 NFkB: reduces LMP1-driven NF-kappaB luciferase signal. LMP1-induced NF-kappaB luciferase reporter cells, luminescence. inhibition, % at 12.5 µM. 350,000 compounds, 0.69% hits. AID 504558; in the data active means inhibition above about 41%; inconclusive means no clear call, values can overlap the other calls;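 further: 0% = neutral control wells and 100% = reference inhibitor control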
HSF1 inh: HSF1 inhibition; NIH3T3-HGL HSE-luciferase, MG132-induced, luminescence 8 h; active compounds read low; activity change, negative = inhibition, % at 7.5 µM (by protocol); 300,000 compounds, 0.77% hits; AID 2098;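 active means more than half of replicate wells show activity change below -50%, luminescence cut by over half; inconclusive means some wells, but at most half, below -50%; inactive means no replicate well below -50%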;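 further: luciferase reports HSF-1 transcriptional activity via heat shock element; 0% = median of DMSO wells and -100% = zero luminescence signal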
TROY NFkB inh: blocks TROY-dependent signaling in reporter cells | AID 1347056 | 360,000 compounds, 0.98% hits | inhibition, % at 10 µM | Q293 LMP1-TROYcd NF-kB luciferase reporter, 4 h;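 active means compounds whose plate-normalised and pattern-corrected inhibition of the luciferase reporter signal at the single screening dose is 50% or more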
HSF1 activator: increases HSF-1 driven luciferase reporter signal; NIH3T3-HGL HSF-1 luciferase reporter, MG132, 8 h; 100% = twice DMSO control signal; activation, % at 9 µM; 300,000 compounds, 1.7% hits; AID 504408;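 active means mean replicate activation of at least 50% with a set share of replicates each reaching 50%; inconclusive means only one of those two conditions met; inactive means mean below 50% and too few replicates reaching it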;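 further: 0% = median of the neutral control wells and 100% = twice that signal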
An asterisk follows results filed as active; ? = inconclusive; . = not tested or not shown.

SMILES | LGR2 antag | TWEAK Fn14 block | EBV LMP1 NFkB | HSF1 inh | TROY NFkB inh | HSF1 activator
O=C1/C(=C\c2ccccc2)CCc2c1[nH]c1ccccc21 | . | 38 | -25 | 59 | -49 | 109*
c1cncc(CN=C2Nc3ccccc3CS2)c1 | -19 | -11 | 4 | 5 | -11 | 15
CC(=O)c1ccc(N2CCN(C(=O)c3n[nH]c4ccccc34)CC2)cc1 | . | -6 | 15 | 25 | 2 | 56*
CCN(c1ccccc1)S(=O)(=O)c1ccc(Cl)c(NC(=O)COC(=O)c2cccc(OC)c2O)c1 | 2 | 16 | 6 | 53 | 15 | 59*
COc1ccc(N=N/C(=C\O)C(=O)c2cccs2)cc1 | -25 | 69* | 13 | 54 | 9 | 67*
Nc1ccccc1NC(=O)c1ccccc1 | . | -28 | 44* | 4 | -39 | 34
Nc1c(Cl)c(Cl)nc(C(=O)OCC(=O)N2CCCC2=O)c1Cl | 0 | -12 | -7 | 0 | 3 | -9
Cc1[nH]n(-c2ccccc2)c(=O)c1N=Nc1cccc(C(=O)O)c1 | 24 | 58* | 2 | -31 | -48 | -41
CC(C)Cn1c(N)c(C(=O)NCC2CCCO2)c2nc3ccccc3nc21 (stereo unspecified) | . | 6 | 1 | -8 | 51* | 2
COc1ccc(NC(=O)N(C)C[C@H]2OCCCC[C@H](C)Oc3ccc(NC(=O)Nc4ccc(F)cc4)cc3C(=O)N([C@@H](C)CO)C[C@@H]2C)cc1 | 23 | . | . | . | . | .
Cc1c(C(=O)N2CCN(Cc3ccc4c(c3)OCO4)CC2)sc2ncnc(N3CCN(c4ccccc4)CC3)c12 | 36 | 87* | 21 | 2 | 53* | 5
COc1cc(NC(=O)c2ccccc2Cl)ccc1NC(=O)c1ccco1 | . | -3 | -14 | 55 | -75 | 71*
O=C(O)c1cccc(NC2=C(Cl)C(=O)c3ccccc3C2=O)c1 | 10 | 60* | 2 | -88* | 9 | -90
O=C(O)C1CCCCC1C(=O)Nc1ccc2c(c1)OCCO2 (stereo unspecified) | . | 83* | -3 | -65* | 69* | -72
CCOP(=O)(OCC)c1nc(-c2cccc3ccccc23)oc1N1CCOCC1 | 5 | 18 | -3 | 22 | 3 | 74*
CCS(=O)(=O)N1CCC(C(=O)Oc2ccc(Br)cc2)CC1 | -7 | 79* | 6 | 0 | -8 | 1
CCC(=O)N1[C@@H]2c3ccc(C4=CCCC4)c(=O)n3C[C@@H]2[C@@H](CO)[C@@H]1C(=O)Nc1ccccc1 | -1 | . | . | . | . | .
CC(C)NC(=O)Nc1cccc2c1O[C@H](CN(C)S(=O)(=O)c1cccs1)[C@H](C)CN([C@H](C)CO)C2=O | -1 | . | . | . | . | .
O=C(/C=C/c1cccs1)Nc1nccs1 | -13 | 0 | -25 | 11 | -33 | 47
O=C(O)CCCNC(=O)CCCNC(=O)C(c1ccccc1)c1ccccc1 | -5 | 22 | 3 | -64* | -1 | -73
Cc1nn(-c2ccccc2)c(C)c1/C=N/NC(=O)c1cc(C(C)(C)C)[nH]n1 | 4 | -1 | 0 | -4 | -7 | -3
Oc1c(N=Nc2nn[nH]n2)ccc2ccccc12 | -13 | 52* | . | . | 24 | .
CC(C)NC(=O)N1CC2(C1)[C@@H](c1ccccc1)[C@@H](CO)N2C(=O)C1CCCCC1 | 34 | . | . | . | . | .
COc1cc(/C=C/C(=O)c2ccc(O)cc2)ccc1OCC#N | . | 71* | -1 | -2 | -1 | 5
O=C(Oc1c(CN2CCOCC2)cc(Cl)c2cccnc12)c1cccs1 | 12 | 2 | 4 | -18 | -6 | -16
SMILES | LGR2 antag | TWEAK Fn14 block | EBV LMP1 NFkB | HSF1 inh | TROY NFkB inh | HSF1 activator
O=C1[C@@H](Oc2ccccc2)[C@@H](c2ccccc2)N1c1ccccc1 | -11 | 1 | 1 | . | -1 | .
CCOC(=O)c1ccc2nc(NC(=O)c3ccco3)sc2c1 | . | 46 | 5 | 28 | 9 | 69*
CN(CC(=O)Nc1cccc(F)c1)CC(=O)Nc1cccc(S(=O)(=O)N2CCCCCC2)c1 | -6 | 29 | -3 | 15 | 38 | 38
O=C(O)c1c(-c2ccccc2)oc2ccc(O)cc12 | -2 | 2 | 9 | -1 | -3 | 30
CCCn1c(SCC(=O)Nc2cccc(S(=O)(=O)NC3=NCCCCC3)c2)nc2ccccc2c1=O | 7 | 78* | 8 | 16 | 57* | 21
C[C@H]1CCCCO[C@H](CN(C)C(=O)Nc2ccc(C(F)(F)F)cc2)[C@@H](C)CN([C@@H](C)CO)C(=O)c2cc(NS(=O)(=O)c3ccccc3)ccc2O1 | 8 | . | . | . | . | .
CC(C)(C)OC(=O)NCC(=O)Oc1cc2oc(=O)cc(-c3ccccc3)c2cc1Cl | 16 | 80* | 8 | -11 | 48 | -25
CCC(=O)Nc1cccc(NC(=S)NC(=O)c2ccc(Cl)cc2Cl)c1 | -31 | -1 | -16 | 6 | -26 | 1
CCOC(=O)/C=C(\C)Nc1cc(C)nn1-c1ccccc1 | . | -15 | 7 | 31 | -4 | 54*
O=C(CSc1nc2ccccc2[nH]1)N/N=C/c1ccncc1 | -4 | -31 | . | -7 | 57* | -4
COc1cccc(OC)c1OCCNCC1COc2ccccc2O1 (stereo unspecified) | 0 | -3 | 5 | 34 | -8 | 53*
O=C(Cn1c(=O)c2cccn2c2ccccc21)NCc1cccc(F)c1 | 6 | 7 | -3 | 9 | -3 | 23
CCCC(=O)Nc1ccc2c(c1)OC[C@@H](C)N(C(=O)C1CCCC1)C[C@H](C)[C@H](OC)CN(C)C2=O | 3 | . | . | . | . | .
COc1ccc(CCNC(=O)N2c3ccccc3Sc3ccccc32)cc1 | . | 55* | 14 | -2 | 45 | 4
CN1c2ccc(C3=CCCCC3)cc2[C@@H]2[C@@H](CCN2S(=O)(=O)c2ccccc2)[C@H]1CO | 11 | . | . | . | . | .
CSc1nnc([C@H](Cc2c[nH]c3ccccc23)NC(=O)OC(C)(C)C)o1 | -16 | -13 | -12 | 3 | -15 | -6
Cc1ccc(S(=O)(=O)N(C)C[C@H]2Oc3cc(C#Cc4ccncc4)ccc3S(=O)(=O)N([C@H](C)CO)C[C@@H]2C)cc1 | 0 | . | . | . | . | .
COc1cccc(C(=O)Nc2ccc(C3CC3(Cl)Cl)cc2)c1 (stereo unspecified) | -74 | -7 | -35 | 61 | -37 | 103*
COCC(=O)N1C[C@H](C)[C@@H](OC)CN(C)C(=O)c2cc(NC(=O)c3cnccn3)ccc2OC[C@@H]1C | -12 | . | . | . | . | .
Oc1ccc2ccccc2c1N=Nc1ccc(F)cc1 | 5 | -3 | 2 | 10 | -42 | 1
OC1CCN(Cc2cccc(Oc3ccccc3)c2)CC1 | . | -2 | 1 | -51* | 13 | -62
CN(C)S(=O)(=O)c1ccc2nc(NC(=O)c3cccs3)sc2c1 | . | 16 | 7 | 16 | -34 | 28
Cc1ccc(OCc2nnc(SCC(=O)O)n2-c2ccccc2)cc1 | . | -8 | -7 | -4 | 4 | 3

Screens from PubChem.
